# Hits are enriched below; roughly 9.2% of the tested compounds scored in any of these assays.
# FLuc modulator = qHTS profiling assay for firefly luciferase inhibitor/activator using purifed enzyme and Km concentrations of substrates (counterscreen for miR-21 project); purified FLuc, Km substrates, luminescence inhibition; Potency, µM (series often up to 57.5 µM), for inactives: at the highest dose activity change, negative = inhibition, usual class: inhibitors; 360,000 tested, 6.9% active; Luciferin 4-monooxygenase (Photinus pyralis), P08659;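 note: plate controls were vehicle for no effect and reference inhibitor for full effect; nearly all actives have a fitted effect of over 55% in size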
# Target sequence (P08659 whole entry, looked up): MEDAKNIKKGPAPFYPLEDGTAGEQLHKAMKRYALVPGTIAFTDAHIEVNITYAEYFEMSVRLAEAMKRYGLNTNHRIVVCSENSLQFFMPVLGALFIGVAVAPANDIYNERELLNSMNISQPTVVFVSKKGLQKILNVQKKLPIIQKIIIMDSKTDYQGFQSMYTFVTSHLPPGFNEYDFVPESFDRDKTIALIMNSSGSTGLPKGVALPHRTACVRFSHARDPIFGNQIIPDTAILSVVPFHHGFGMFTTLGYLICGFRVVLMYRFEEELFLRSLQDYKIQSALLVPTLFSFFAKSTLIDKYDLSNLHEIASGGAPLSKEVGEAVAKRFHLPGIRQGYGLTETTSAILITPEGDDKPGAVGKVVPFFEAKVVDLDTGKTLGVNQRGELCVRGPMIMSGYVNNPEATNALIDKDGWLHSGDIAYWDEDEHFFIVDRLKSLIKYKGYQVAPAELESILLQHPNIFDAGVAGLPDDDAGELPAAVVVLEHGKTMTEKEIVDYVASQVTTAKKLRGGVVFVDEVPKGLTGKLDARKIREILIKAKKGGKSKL
#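 Biochemical qHTS of compounds, final roughly 60 µM downward over six points, against 10 nM purified firefly luciferase using Km concentrations of substrates (10 uM D-luciferin, 10 uM ATP) in Tris acetate pH 7.5 buffer; luminescence output.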
# ELG1 repair inh = qHTS screen for small molecules that inhibit ELG1-dependent DNA repair in human embryonic kidney (HEK293T) cells expressing luciferase-tagged ELG1. AID 504467, 2011. Potency, µM (highest dose often 46.1 µM), for the others: at the highest dose activity change, negative = inhibition, actives largely listed as inhibitors. 330,000 tested, 2.3% active. HEK293T ELG1-luciferase reporter, luminescence, 16 h; DNA damage induced by 5-fluorouridine; note: % is set by controls: 0 for no effect and ±100 for the full control effect; nearly all actives have a fitted effect of over 55% in size
#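 Overnight (16 hr) co-exposure of 2,000 cells/well to 5-fluorouridine and compound at 37 °C preceded detection. Luciferase was quantified via ONE-Glo luminescence; loss of signal denotes inhibition.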
# ELG1 genotoxic = qHTS screen for small molecules that induce genotoxicity in human embryonic kidney (HEK293T) cells expressing luciferase-tagged ELG1 | HEK293T ELG1-luciferase reporter, luminescence, 16 h | Potency, µM (top dose mostly 46 µM), inactives show top-dose activity change, positive = activation, hits mostly activators | 330,000 tested, 1.3% active | AID 504466, 2011; note: % of control where 0% means no effect; nearly all actives have a fitted effect of over 60% in size
#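 HEK293T cells expressing luciferase-tagged ELG1 were exposed to compound or DMSO vehicle for 16 hr at 37 °C and 5% CO2. Luciferase activity was then measured with ONE-Glo after 30 min at room temperature.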
# Rab9 prom act = qHTS Assay for Rab9 Promoter Activators; AID 485297, 2010; 320,000 tested, 2.8% active; Huh7 Rab9 promoter-luciferase reporter, luminescence, 24 h; Potency, µM (doses to about 9.22 µM), inactives show at the highest dose activation, negative = inhibition, hits mostly activators; note: % of control where 0% means no effect; nearly all actives have a fitted effect of over 60% in size
#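 Huh7 cells stably carrying Rab9 promoter–luciferase reporter, plated 1500 cells/well, compound added after 2 h and incubated 24 h at 37 °C; luciferase luminescence then read after 10 min with detection reagent.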
# SMN2 splice up = qHTS Assay for Enhancers of SMN2 Splice Variant Expression. HEK293 SMN2-luciferase splicing reporter, luminescence, 30-36 h. Potency, µM (series often up to 46.1 µM), for inactives: at the top dose activity change, positive = activation, usual class: activators. 210,000 tested, 2.8% active; note: % of control where 0% means no effect; nearly all actives have a fitted effect of over 55% in size
#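 qHTS luciferase splicing reporter: luminescence rises when SMN2 exon 7 is included in transfected HEK293 cells. Compound exposure lasted 30-36 h at 37C, with 4.5 mM final sodium butyrate as control, followed by a ONE-Glo read.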
# NPC1 promoter act = qHTS Assay for NPC1 Promoter Activators. AID 485313, 2010. Huh7 NPC1 promoter luciferase reporter, 24 h. 320,000 tested, 2.4% active. Potency, µM (doses to about 9.22 µM), for inactives: top-dose activation, most hits filed as activators; note: % of control where 0% means no effect; nearly all actives have a fitted effect of over 60% in size
#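 Huh7 reporter cells (NPC1 promoter driving luciferase) are dosed with compound for 24 h at 37 °C, 5% CO2; luciferase detection reagent is then added and luminescence measured after 10 min at ambient temperature.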
# Active calls of the source: *; ? = inconclusive; · = no result shown. Calls come from the whole dose curve; as a rule, active = well fitted curve in the direction sought with a large enough effect; inconclusive = small, poorly fitted or top-dose-only effect, or another doubt; inactive = no such curve, though single readings can be large; an effect the other way counts as inactive or inconclusive. Potency is the fitted concentration of half-maximal effect.
SMILES,FLuc modulator,ELG1 repair inh,ELG1 genotoxic,Rab9 prom act,SMN2 splice up,NPC1 promoter act
CC(C)n1ncc2c(C(=O)Nc3ccc(S(C)(=O)=O)cc3)cc(C3CC3)nc21,2.9%,?,-0.9%,-2.2%,·,-2.4%
NC(=O)c1ccccc1NC(=O)/C=C/c1ccccc1,6.01µM*,?,?,1.78µM*,?,?
O=C(O)CCC(=O)Nc1ccc(C(=O)OCC(=O)c2ccc(Cl)cc2Cl)cc1,13.5µM*,?,-0.1%,-8.5%,·,-5.5%
O=C(O)c1cccc(N/N=C/c2ccc(OC(F)(F)F)cc2)c1,0.0675µM*,?,?,0.0316µM*,·,?
CCCCOc1ccc(C(=O)NCC(=O)N2CCN(C(=O)c3ccco3)CC2)cc1,0.8%,?,-0.6%,0.7%,·,-9.8%
CCc1ccc2nc(N3C(=O)C(O)=C(C(=O)c4ccco4)C3c3cccs3)sc2c1 (stereo not given),?,?,4.6%,1.4%,?,-4.6%
CCNC(=O)COc1ccc(OCc2ccccc2)cc1,?,?,8.2%,18.1%,10.4%,9.9%
O=C(NCc1cccnc1)c1nn(-c2ccc(Cl)cc2)nc1CO,-9.7%,·,·,·,-16.5%,·
COc1ccc(C2Nc3cccc4cccc(c34)N2)cc1,?,10.8%,2.4%,-2.2%,-4.5%,12.9%
CCOc1ccc(CCNC(=O)c2sc3nc4n(c(=O)c3c2C)CCC4)cc1OCC,1.7%,6.51µM*,-4.2%,3.7%,·,-2.9%
O=C(c1nn2c(C(F)(F)F)cc(-c3cccs3)nc2c1Br)N1CCCc2ccccc21,-17.9%,?,4.6%,-4.8%,-44.8%,-16.4%
O=C(COc1ccc(S(=O)(=O)N2CCOCC2)cc1)NC1CC1,3.3%,-0.6%,4.4%,-0.4%,·,-0.2%
O=C(N/N=C/c1c[nH]c2ccccc12)c1cc(Cl)ccc1O,16.9µM*,?,7.3%,14.3%,·,21.0%
CCOc1ccc(/C=N/NC(=O)c2ccc(Cn3cc(Br)cn3)o2)cc1,6.75µM*,?,16.6%,2.0%,6.6%,4.1%
CCOc1ccc(OCC)c(NC(=O)c2nnn(CC(=O)Nc3ccc(C)cc3C)c2N)c1,-0.5%,·,·,·,-4.3%,·
CN1C(C(=O)NCc2ccco2)=CC(c2ccc(F)cc2)=NS1(=O)=O,3.6%,-2.7%,-2.7%,-7.2%,·,9.0%
CCCCCCCCC1=NCCc2c1[nH]c1ccccc21,-11.3%,-15.6%,-10.3%,-7.8%,·,-3.3%
CCn1cc(Cl)c(C(=O)Nc2ccc(OC)c(OC)c2)n1,15.1µM*,13.7%,-7.0%,?,-41.6%,26.1%
Cn1c(=NC(=O)C2CCCCC2)sc2cc([N+](=O)[O-])ccc21,-6.2%,15.0%,12.8%,?,·,19.4%
CCCc1cc(=O)[nH]c2nnc(SCC(=O)Nc3ccc(OC)cc3)n12,-13.5%,·,·,·,·,·
CCN1CCN(c2cc3c(cc2F)c(=O)c(S(=O)(=O)c2cc(C)cc(C)c2)cn3CC)CC1,-0.2%,·,·,·,·,·
O=C(Nc1ccc(Cl)cc1)Nc1nnc(SCc2ccc(Cl)cc2)s1,4.0%,-23.2%,-0.6%,-12.7%,-13.9%,-1.2%
CC(=O)c1ccc(OCC(=O)OCc2cc(-c3ccco3)on2)cc1,·,11.9%,3.8%,-3.5%,·,-1.2%
CCCC(=O)Nc1ccc2c(c1)Cc1ccccc1-2,9.53µM*,?,?,2.51µM*,·,1.78µM*
COc1ccc(/C=C2\N=C3CCCCCN3C2=O)cc1,15.1µM*,?,?,-2.3%,?,-1.1%
SMILES,FLuc modulator,ELG1 repair inh,ELG1 genotoxic,Rab9 prom act,SMN2 splice up,NPC1 promoter act
c1ccc(Oc2ccc(-c3ccn[nH]3)cc2)cc1,10.7µM*,?,?,3.16µM*,·,?
CCOC(=O)N/C(N)=N/c1nc2ccccc2s1,5.36µM*,?,4.11µM*,3.16µM*,11.2µM*,1.58µM*
COc1ccc(N(C(C)=O)c2nc3ccccc3[nH]2)cc1,-11.4%,7.2%,2.2%,6.0%,·,-3.5%
Cn1c(=O)c2c(nc(N/N=C/c3ccc(OC(=O)c4ccco4)cc3)n2Cc2ccccc2)n(C)c1=O,-0.4%,20.6µM*,-0.7%,-11.7%,-29.8%,-8.8%
COc1cc(C(=O)NCc2ccccc2)ccc1OC(F)F,-4.7%,6.0%,-3.9%,-4.6%,·,6.0%
COc1ccc(C(=O)c2ccc(OC)c(N)c2)cc1N,?,?,18.4µM*,-26.5%,35.8%,-13.9%
CCn1c(C(=O)N2CCc3ccccc3C2)cc2oc3ccccc3c21,?,?,-5.7%,-0.1%,-11.1%,2.0%
O=C(CSc1nc2c([nH]c3ccccc32)c(=O)n1-c1ccc(F)cc1)N1CCCCCC1,-1.7%,·,·,·,·,·
O=C1CCCC/C1=C/Nc1ccc(C(=O)O)cc1,12µM*,?,9.9%,?,-27.3%,24.7%
COc1ccc(C(C)(C)C)cc1NC(=O)CSc1ncn[nH]1,?,?,2.3%,0.0%,·,-1.2%
O=c1oc2cc(O)ccc2cc1-c1ccc2c(c1)OCCO2,·,·,·,·,17.8µM*,·
Cc1cccc(NC(=O)c2ccc(COc3ccc4ccccc4c3)o2)n1,?,-7.2%,-0.6%,4.5%,·,13.6%
CC1(c2ccc3ccccc3c2)NC(=O)N(CC(=O)Nc2ncccc2O)C1=O (stereo not given),3.1%,10.3%,0.2%,-13.7%,·,-2.7%
CC(=O)N1CCCN(Cc2cn(-c3cccc(C)c3)nc2-c2cccc(F)c2)CC1,16.9µM*,-8.2%,-1.8%,0.5%,·,-3.8%
COC(=O)c1c(NC(=S)NC(=O)c2ccco2)sc2c1CCCC2,?,?,8.0%,-6.2%,-5.2%,-11.4%
c1ccc2c(-c3nc(-c4ccncc4)no3)cccc2c1,10.7µM*,?,?,?,?,?
COc1ccc(OC)c(NC(=O)c2cccnc2)c1,-4.3%,11.3%,2.6%,-0.5%,·,-5.4%
CC1=NN(C(N)=S)C(=O)C1N=Nc1ccccc1C (stereo not given),21.3µM*,?,1.0%,3.7%,?,13.4%
O=C(CSc1nc2ccccc2o1)N/N=C/c1ccc(C(=O)O)cc1,-17.0%,-0.4%,-0.4%,-8.6%,·,2.2%

# Bioassay records as filed in PubChem BioAssay.
